TR SRC2 fluor cs: Texas Red fluorescence interference in TRb-SRC2 counter-screen | Potency, µM (series often up to 106 µM), for the others: top-dose fluorescence change, negative = quenching | hit rate 0.29% among 280,000 | AID 1479 | TRb/SRC2 Texas Red total fluorescence interference; active means well fitted curve in either direction with a large enough effect; inconclusive means small, poorly fitted or top-dose-only effect; further: potency means the concentration at half of the fitted maximal effect; on the % scale 0 is the no-effect control and ±100 the full control effect
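Flags fluorescent or light-absorbing compounds by total fluorescence, S + 2P, at 555 nm excitation and 632 nm emission. Mixture: 20 nM Texas Red SRC2 peptide, 0.6 uM human TRb LBD, 1 uM T3, 5% DMSO; compound exposure 5 h at ambient temperature.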
GCN5L2 inh: blocks human GCN5L2 histone acetyltransferase; Q92830; GCN5L2 HAT assay, ThioGlo1 CoA-SH fluorescence; Potency, µM (top dose mostly 58.9 µM), inactives show at the top dose activity change, negative = inhibition, actives largely listed as inhibitors; hit rate 0.21% among 390,000; AID 504327; further: potency means the concentration at half of the fitted maximal effect; on the % scale 0 is the no-effect control and ±100 the full control effect
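qHTS, 1536-well. 20nM enzyme, pH 7.5 HEPES/EDTA/Tween-20 buffer; 15 min compound preinc., RT. Start: 75uM H3(1-25), 70uM AcCoA, 50uM ThioGlo1. Read Ex340/Em540 at t=0 (autofluorescence flag) and t=20 min.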
VDR inhibitor: inhibitors of human vitamin D receptor; Potency, µM, without a hit: max response, negative = inhibition, actives largely listed as inhibitors; VDR-SRC2-3 peptide fluorescence polarization, 2 h; hit rate 0.93% among 400,000; P11473; AID 504847; further: potency means the concentration at half of the fitted maximal effect; on the % scale 0 is the no-effect control and ±100 the full control effect
Target sequence (P11473 whole entry, looked up): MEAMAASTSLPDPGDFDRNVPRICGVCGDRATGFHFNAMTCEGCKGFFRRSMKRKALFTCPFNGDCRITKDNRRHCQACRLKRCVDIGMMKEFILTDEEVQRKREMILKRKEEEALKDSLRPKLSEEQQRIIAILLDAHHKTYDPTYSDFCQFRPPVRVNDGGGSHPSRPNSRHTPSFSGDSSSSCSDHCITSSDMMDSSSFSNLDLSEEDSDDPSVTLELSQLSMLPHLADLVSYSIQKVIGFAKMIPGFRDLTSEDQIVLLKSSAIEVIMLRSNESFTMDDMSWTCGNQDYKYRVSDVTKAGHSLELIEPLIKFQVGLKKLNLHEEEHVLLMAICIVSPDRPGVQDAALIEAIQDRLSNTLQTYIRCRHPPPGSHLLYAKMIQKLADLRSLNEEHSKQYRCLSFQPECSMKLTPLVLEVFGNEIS
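The screen uses fluorescence polarization to detect compounds that interfere with recruitment of the SRC2-3 coactivator peptide to VDR; plates are read after 2 h at room temperature.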
RGS12 GoLoco inh-1: RGS12 GoLoco-Gai1 interaction inhibition. Gai1:RGS12 GoLoco peptide FP, rhodamine, 10 min. P63096. Potency, µM (top dose mostly 61.6 µM), inactives show top-dose activity, negative = inhibition, usual class: inhibitors. AID 880. hit rate 0.44% among 230,000; active means well fitted inhibition curve with a large enough effect, not every such curve was filed as active; inactive means no such curve, though single readings can be large or run the other way; further: potency means the concentration at half of the fitted maximal effect; on the % scale 0 is the no-effect control and ±100 the full control effect; nearly all actives have a fitted effect of over 30% in size
Target sequence (P63096 whole entry, looked up): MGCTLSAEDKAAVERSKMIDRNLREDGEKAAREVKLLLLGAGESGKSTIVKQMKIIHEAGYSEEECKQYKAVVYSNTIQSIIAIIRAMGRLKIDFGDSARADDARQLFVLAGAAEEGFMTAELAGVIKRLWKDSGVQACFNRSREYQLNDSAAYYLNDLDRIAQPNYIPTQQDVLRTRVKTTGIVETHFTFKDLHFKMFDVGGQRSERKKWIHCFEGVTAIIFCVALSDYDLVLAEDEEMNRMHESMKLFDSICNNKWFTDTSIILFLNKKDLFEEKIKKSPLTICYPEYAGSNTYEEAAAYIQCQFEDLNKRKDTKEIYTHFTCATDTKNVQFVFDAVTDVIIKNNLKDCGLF
TRb-SRC2 inh: disrupts binding of human TR beta to SRC2; P10828; TRbeta-SRC2 peptide binding, fluorescence polarization; receptor liganded with 1 µM T3; Potency, µM (series often up to 106 µM), for the others: top-dose activity change, negative = inhibition, most hits filed as inhibitors; hit rate 0.065% among 280,000;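 further: potency means the concentration at half of the fitted maximal effect; plate controls were bound peptide for no effect and peptide without receptor for full effect; nearly all actives have a fitted effect of over 50% in size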
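Assay buffer: 20 mM Tris-HCl, 100 mM NaCl, 10% glycerol, 1 mM EDTA, 0.01% NP-40, 1 mM DTT, 1 uM T3, 5% DMSO; TRb LBD 0.6 uM, Texas Red SRC2 20 nM; FP after 5 hr.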
RGS12 GoLoco inh-2: disrupts Gai1 binding to human RGS12 GoLoco peptide. shares compounds with RGS12 GoLoco inh-1. Gai1/rhodamine-RGS12 GoLoco peptide fluorescence polarization. Potency, µM (doses to about 57.1 µM), for the others: top-dose activity, negative = inhibition, usual class: inhibitors. hit rate 50% among 110. AID 2390
* hit, by the source's call; u = inconclusive; x = not tested or not shown; ! = a repeat was not active; [ ] = dose if it differs, or a comment. Most compounds without a hit are left out; they make up all but 1.2% or so of the library. Unless noted, the call rests on the fitted dose curve; in most records, active means well fitted curve in the direction sought with a large enough effect; inconclusive means small, poorly fitted or top-dose-only effect, or another doubt; inactive means no such curve, though single readings can be large; an effect the other way counts as inactive or inconclusive.

SMILES	TR SRC2 fluor cs	GCN5L2 inh	VDR inhibitor	RGS12 GoLoco inh-1	TRb-SRC2 inh	others
C[N+]12CCC(CC1)C(C(O)(c1ccccc1)c1cccs1)C2 (stereo not given)	-2%	-12%	8%	3.5µM*	1%	RGS12 GoLoco inh-2=25µM*
CN1CCCC1C(O)(c1ccccc1)c1ccccc1 (stereo not given)	x	x	3%	x	x
C[C@]12CC[C@@H]3c4ccc(O)c(O)c4CC[C@H]3[C@@H]1CC[C@@H]2O	-2%	-11%	-15%	-15%	-1%
CCCCC/C=C\C/C=C\C/C=C\C/C=C\CCCC(=O)NCC(=O)O	2%	6.3µM*	40µM*!	33%	10%
CCNc1nc(NC(C)C)nc(OC)n1	-1%[201 µM]	x	x	x	0%[201 µM]
CC(Oc1cccc(Cl)c1)C(=O)O (stereo not given)	-2%[201 µM]	x	x	x	0%[201 µM]
[Cl][Sn]([c]1ccccc1)([c]1ccccc1)[c]1ccccc1	0%[201 µM]	x	x	x	1%[201 µM]
CC[n+]1c(SC)ccc2cc(OC)ccc21	-1%	0%	-23%	10µM*	-1%
c1ccc(Nc2ccc(Nc3ccccc3)cc2)cc1	-2%	1%	-17%	4%	6%
COC(=O)c1sccc1S(=O)(=O)NC(=O)Nc1nc(C)nc(OC)n1	-2%[201 µM]	x	x	x	-5%[201 µM]
C[C@]12C=CC(=O)C=C1CC[C@@H]1C2=CC[C@]2(C)[C@@H](C(=O)CN3CCN(c4cc(N5CCCC5)nc(N5CCCC5)n4)CC3)CC[C@@H]12	x	-12%	2.8µM*	x	x
c1cnc(N2CC[C@@]3(CCCNC3)C2)nc1	x	-4%	u	-5%	x
C/C(=N\NC(=O)Nc1cc(F)cc(F)c1)c1ncccc1C(=O)O	-2%[201 µM]	x	x	x	2%[201 µM]
CCN(CC)C(=O)Cn1cc(/C=C2\C(=O)NC(=O)N(c3ccccc3F)C2=O)c2ccccc21	x	12%	79µM*	x	x
O=C1c2ccccc2C(=O)C1C(=O)C(c1ccccc1)c1ccc(Cl)cc1 (stereo not given)	-11%[201 µM]	x	x	x	-24%[201 µM]
O=c1[nH]c2ccccc2c(=O)o1	-5%[201 µM]	x	x	x	-2%[201 µM]
C=C1C(=O)O[C@H]2[C@H]1[C@H](OC(=O)CC(=O)O[C@@H]1C[C@@H](C)[C@@H]3C=CC(=O)[C@@]3(C)[C@H]3OC(=O)C(=C)[C@H]13)C[C@@H](C)[C@H]1C=CC(=O)[C@]12C	0%	1%	u	-3%	3%
CSc1ccc(C(=O)C2CCCN(Cc3cc4ccccc4[nH]3)C2)cc1 (stereo not given)	0%	-4%	89µM*	-10%	2%
C=CCN1C(=O)NC(=O)/C(=C/C=C/c2ccccc2)C1=O	-1%	-25%	u	-23%	1%
Cc1cccc2sc3nncn3c12	-4%[201 µM]	x	x	x	1%[201 µM]
CC1([N+](=O)[O-])COP(=O)(Nc2ccc(Cl)cc2)OC1 (stereo not given)	x	x	89µM*	x	x
Oc1c(Br)cc(-c2ccccc2)cc1Br	x	x	-5%	x	x
CCOC(C(=O)OCCC[N+](C)(CC)CC)(c1ccccc1)c1ccccc1	-1%	-2%	7%	-5%	10%
COc1cc2oc(=O)c(CC(=O)N3C[C@H]4C[C@@H](C3)c3cccc(=O)n3C4)c(C)c2cc1Cl	x	x	-20%	x	x
C[C@]12CC[C@@H]3c4ccc(OC(=O)N(CCCl)CCCl)cc4CC[C@H]3[C@@H]1CC[C@@H]2O	x	13µM*	50µM*	x	x
SMILES	TR SRC2 fluor cs	GCN5L2 inh	VDR inhibitor	RGS12 GoLoco inh-1	TRb-SRC2 inh	others
C=C(C)[C@H]1CN[C@H](C(=O)O)[C@H]1CC(=O)O	-2%	32µM*!	-1%	11%	1%
CC1COC(Cn2cncn2)(c2ccc(Oc3ccc(Cl)cc3)cc2Cl)O1 (stereo not given)	0%[201 µM]	x	x	x	-6%[201 µM]
O=C1NC(=O)N(c2ccc(Cl)cc2)C(=O)/C1=C\c1ccc(Sc2nc3ccccc3[nH]2)o1	45µM*[fluorescent]	u	-23%	-35%	u
Cc1cnc(C2=NC(C)(C(C)C)C(=O)N2)c(C(=O)O)c1 (stereo not given)	0%[201 µM]	x	x	x	-11%[201 µM]
C[N+]12CCC(CC1)C(=C(c1ccccc1)c1ccccc1)C2	-8%	-4%	-1%	11µM*	0%	RGS12 GoLoco inh-2=14µM*
CCOc1ccc(-c2nc3cc(NC(=O)COc4cccc(C)c4)ccc3o2)cc1	14µM*[quencher]	-10%	-5%	x	u
C=CCN1C(=O)NC(=O)/C(=C/c2ccc(OC)c(COc3ccc(NC(C)=O)cc3)c2)C1=O	-2%	0%	79µM*	4%	1%
[Cl-].[Cl-].[Hg+2]	x	0.14µM*	2.5µM*	-99%	x
CSc1ccccc1NP1(=O)OCC(C)([N+](=O)[O-])CO1 (stereo not given)	x	x	-2%	x	x
COc1cc2c(cc1OC)-c1c(OC)c(OC)c(CO)c3c1C(C2)N(C)CC3 (stereo not given)	-3%	x	x	0%	-3%
COC[C@H](C)N(C(=O)CCl)c1c(C)csc1C	-4%[201 µM]	x	x	x	0%[201 µM]
CCC(CC)Nc1c([N+](=O)[O-])cc(C)c(C)c1[N+](=O)[O-]	-1%[201 µM]	x	x	x	1%[201 µM]
CN(N=O)c1cc(O)ccc1O	13µM*[quencher]	u	45µM*	5.6µM*	u	RGS12 GoLoco inh-2=u
N#C/C(=C/c1ccc(O)c(O)c1)C(N)=S	x	u	40µM*	x	x
CN(C)c1ccc(/C=C/C=C2/C(=O)NC(=O)N(c3ccccc3)C2=O)cc1	3.2µM*[fluorescent]	-5%	36%	-163%	u
O=C1OC(c2ccc(O)c(S(=O)(=O)O)c2)(c2ccc(O)c(S(=O)(=O)O)c2)c2c(Br)c(Br)c(Br)c(Br)c21	0%	28µM*	35µM*	1%	3%
Cc1ccc2cc(C=C(C#N)C#N)c(Cl)nc2c1	-7%	-4%	35µM*	-20%	-2%
O=CNC(N1CCN(C(NC=O)C(Cl)(Cl)Cl)CC1)C(Cl)(Cl)Cl (stereo not given)	1%[201 µM]	x	x	x	4%[201 µM]
CCCC[N+]12CCC(CC1)C(Cc1ccccc1)C2 (stereo not given)	-2%	-1%	-3%	2%	2%	RGS12 GoLoco inh-2=4%
O=c1c2ccccc2nc(-c2ccccc2)n1-c1ccccc1	-5%	-2%	-16%	3%	-1%
CCOP(=O)(OCC)C(NC(=O)c1cccc2ccccc12)C(Cl)(Cl)Cl (stereo not given)	32µM*[quencher]	6%	-8%	12%	-17%[53 µM]
CCC(C)(C)c1cc(-n2nc3ccccc3n2)c(O)c(C(C)(C)CC)c1	-4%[201 µM]	x	x	x	-1%[201 µM]
C=C1C(=O)O[C@@H]2C[C@@H](C)[C@@H]3C=CC(=O)[C@@]3(C)[C@@H](OC(=O)CC(=O)O[C@H]3[C@@H]4C(=C)C(=O)O[C@@H]4C[C@@H](C)[C@@H]4C=CC(=O)[C@]43C)[C@H]12	-11%	-7%	18µM*	-28%	u
CC1CC2OC2/C=C\C=C/C(=O)Cc2c(Cl)c(O)cc(O)c2C(=O)O1 (stereo not given)	1%	-3%	45µM*	-5%	10%
C=CC(=O)OCC(CC)(COC(=O)C=C)COC(=O)C=C	4%[201 µM]	x	x	x	-10%[201 µM]
CCn1c(C)[n+](CC(O)COCC2CC=CCC2)c2ccccc21 (stereo not given)	0%	-12%	18%	2.2µM*	-12%	RGS12 GoLoco inh-2=14µM*
CCOP(=S)(OCC)SCC(=O)NC(C(=O)O)C(C)C (stereo not given)	1%	2%	4%	-1%	-17%
